High-throughput results from PubChem BioAssay.
tim23-1 inh = tim23-1 yeast growth inhibition. S. cerevisiae tim23-1 growth, BacTiter-Glo luminescence, 24 h. inhibition, % at 20 µM. 1.3% of 330,000 active;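 active means growth inhibition of the mutant yeast at or above 50%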;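 further: temperature-sensitive mutant grown at 25 °C; plate controls were DMSO-treated mutant yeast for no effect and medium wells lacking yeast for full effect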
V-ATPase pH = regulators of yeast V-ATPase proton transport; AID 504577; S. cerevisiae, pHLuorin cytosolic pH fluorescence; response, % at 10 µM; 0.37% of 350,000 active; in the data active means response mostly above about 7.3%, no sharp cut-off; inactive means mostly below about 5.4%; further: actives read high
NALP3 yeast inh = inhibitors of NALP3 inflammasome in yeast | Yeast reconstituted NLRP3/ASC/caspase-1, beta-gal luminescence, 24 h | inhibition, % at 10 µM | 0.39% of 330,000 active | AID 2825;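 active means inhibition of 50% or more; inactive means inhibition below 50%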;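 further: plate controls were induced DMSO wells for no effect and uninduced yeast grown without galactose for full effect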
TIM10 inh = growth inhibitors of TIM10 yeast strain. S. cerevisiae TIM10 strain growth, BacTiter-Glo luminescence, 24 h. inhibition, % at 10 µM. 1.4% of 330,000 active;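 active means inhibition of 40% or more at the single tested concentration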;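 further: wild-type TIM10 isogenic control strain grown at permissive 25 °C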
tim10-1 inh = tim10-1 yeast growth inhibition; S. cerevisiae tim10-1 ts strain growth, BacTiter-Glo, 24 h; inhibition, % at 20 µM; 2.2% of 330,000 active; AID 463190;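 active means inhibition of at least 40%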;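 further: mutant grown at 25 °C; 0% = DMSO wells with yeast and 100% = wells holding no yeast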
NALP1 inh = inhibitors of NALP1 inflammasome in yeast; S. cerevisiae NALP1/ASC/caspase-1 growth, X-gal OD620, 72 h; inhibition, % at 10 µM; 0.61% of 280,000 active; AID 2071; in the data active means inhibition mostly above about 24%, no sharp cut-off; inactive means mostly below about 32%
VATPase regulator = yeast V-ATPase proton transport regulation; response, % at 10 µM; shares compounds with V-ATPase pH; AID 602197; 2% of 980 active; S. cerevisiae pHLuorin cytosolic pH; in the data active means response above about 24%;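 further: plate controls were vehicle wells for no effect and positive control wells for full effect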
The depositor's hits bear a star; . = not tested or not shown. Only some compounds are listed: those with a hit (about 4.2% of all), similar ones and a draw of the others.

SMILES	tim23-1 inh	V-ATPase pH	NALP3 yeast inh	TIM10 inh	tim10-1 inh	NALP1 inh	VATPase regulator
C(=C\c1ccccc1)/CSc1ccccn1	6.1	2.2	17.6	-1.7	17.0	12.6	.
CCOC(=O)c1nc2ccccc2c(=O)[nH]1	8.8	-1.3	11.1	-11.3	4.8	42.7*	-1.4
COc1ccc(C(=O)/C=C/C(=O)N(Cc2ccccc2)C(C(=O)NC2CCCCC2)c2ccncc2)c(O)c1 (configuration not stated)	34.0	-2.9	-2.2	22.7	18.2	-43.5	.
COCCn1c(=O)[nH]c2cc(C(=O)N3CCN(c4ccccc4OC)CC3)ccc2c1=O	12.5	10.0*	1.9	6.2	9.0	-1.3	-0.4
COC(=O)C1=NNC(C(=O)OC)C1c1ccccc1 (configuration not stated)	.	16.9*	.	.	.	.	-0.7
O=C(CCC(=O)c1ccc(F)cc1)Nc1cc(Cl)cc(Cl)c1	4.7	-1.3	17.2	6.9	7.5	-12.9	1.1
CN1CCN(C2CC(=O)N(Cc3ccc(N4CCCC4=O)cc3)C2=O)CC1 (configuration not stated)	-11.2	10.7*	-3.9	-7.8	2.2	21.4	-2.9
CN1CCCC(OC(=O)c2ccccc2F)C1 (configuration not stated)	8.5	9.4*	25.8	-6.7	10.7	7.8	-2.4
O=C(NCCS(=O)(=O)NC1CCCCC1)c1ccc2c(c1)OCO2	-1.9	7.1*	24.2	-2.4	-11.0	.	-1.6
COc1cc(C2NC(=O)NC(C)=C2C(=O)OCc2ccc(C)cc2)cc(OC)c1O (configuration not stated)	9.5	9.5*	-3.3	-8.7	2.4	-2.1	1.4
N#C/C(=C(/O)COc1ccc(Br)cc1)c1nnc2n1CCCCC2	16.7	7.5*	-6.9	3.0	-2.3	1.8	-1.3
COc1cc(O)cc(O)c1C(=O)/C=C/c1ccccc1	36.5	-12.9	36.3	30.3	37.1	5.7	.
O=C(O)CN(c1ccccn1)S(=O)(=O)c1ccc(Cl)cc1	-1.2	-0.7	5.7	1.4	12.2	13.2	.
COc1cc2cc(CCCOC(=O)c3ccc4c(c3)OCO4)oc(=O)c2cc1OC	28.7	5.7	9.0	3.3	16.3	.	.
Cc1c(O)ccc2c3c(c(=O)oc12)CCC(C)C3 (configuration not stated)	19.2	4.4	20.9	1.6	21.7	.	.
CCCC[n+]1c(-c2ccc(Cl)cc2Cl)csc1Nc1ccccc1	-1.6	1.2	13.5	8.5	9.8	11.8	.
Cc1nn(C)cc1C(C)NC(=O)c1cc(COc2c(F)cccc2F)on1 (configuration not stated)	19.8	11.3*	20.9	5.7	12.7	-1.5	-2.8
COCCN(C(=O)c1ccccc1OC)c1nnc(C)s1	2.8	2.2	10.1	-4.1	11.2	-2.6	.
Cc1ccc(S(=O)(=O)N2CCN(C(=O)COC(=O)c3cccnc3Cl)CC2)c(C)c1	15.6	12.7*	5.0	4.7	5.4	.	-0.2
CCOC(=O)CSc1nc2ccccc2c(=O)[nH]1	-8.5	10.2*	-7.0	-7.8	-3.2	.	-0.2
CCn1c(/C=C\c2ccccc2C)nc2ccccc2c1=O	19.3	2.9	7.9	21.0	25.9	5.2	.
COc1ccc(C(=O)CCC(=O)NC2=NCCS2)cc1	-14.7	1.8	5.2	-5.4	2.7	26.5	-3.5
CCOC(=O)c1n[nH]c(=O)c2ccccc12	4.9	0.0	17.7	14.3	1.7	12.0	.
COC(=O)c1ccc2nc(NC(=O)C3CCCCC3)sc2c1	4.6	0.3	18.1	-1.9	12.7	2.2	.
COc1cccc(OC)c1OCCCSc1nc(C)cc(=O)[nH]1	19.8	-2.2	2.2	-1.0	-7.3	-16.6	.
SMILES	tim23-1 inh	V-ATPase pH	NALP3 yeast inh	TIM10 inh	tim10-1 inh	NALP1 inh	VATPase regulator
Cc1cccc(N2CCN(C(=O)CCn3c(=S)[nH]c4cc5c(cc4c3=O)OCO5)CC2C)c1 (configuration not stated)	29.8	.	-5.9	12.8	29.6	1.4	.
O=C(Oc1cccc2cccnc12)c1cccc([N+](=O)[O-])c1	-2.3	-1.5	-2.7	8.1	3.9	-9.2	.
CCCc1cc(=O)oc2c3c(c(Cl)cc12)OCN(CCCO)C3	5.8	.	5.9	3.7	1.0	-15.1	.
COc1cc(/C=C(/C#N)c2nc3ccccc3[nH]2)ccc1OCc1ccc(C(=O)O)o1	14.0	0.9	12.5	4.8	13.5	2.0	.
COc1ccc(NC(=S)Nc2cc(C)[nH]n2)cc1Cl	-12.4	-1.6	5.5	-3.3	15.8	.	.
CCn1nc(C(C)C(=O)O)c2ccccc2c1=O (configuration not stated)	-8.1	0.4	15.4	1.7	3.0	3.3	.
O=C(N/N=C/c1ccco1)c1ccc(Br)o1	-4.2	2.8	5.5	-20.7	-31.9	-4.2	.
COc1ccccc1N(CC(=O)NCCSC(C)(C)C)S(C)(=O)=O	6.6	2.8	12.7	-2.4	-12.1	29.4	.
C=CCN(C(=O)CNS(=O)(=O)c1ccccc1)C(C(=O)NCCOC)c1ccncc1 (configuration not stated)	14.6	21.6*	15.3	3.5	3.7	5.7	-5.8
O=[N+]([O-])c1cc(-c2csc(NCCc3nc4cc(Cl)c(N5CCCCC5)cc4n3CCCO)n2)ccc1Cl	19.0	10.3*	23.8	-23.1	16.7	.	-3.2
Cc1ccc(S(=O)(=O)N2CCN(c3ccccc3)CC2)cc1C(N)=O	-9.3	9.8*	0.2	3.2	-9.8	-5.7	-1.1
COc1ccccc1C(=O)OC1CCCN(C)C1 (configuration not stated)	3.7	0.5	22.1	-3.6	3.5	-1.4	.
CNC(=O)COC(=O)/C=C/c1cccs1	-1.0	9.0*	-1.3	-1.2	14.3	-0.9	1.3
Cc1cc(N=NC(=O)c2ccccc2)ccc1O	3.1	0.1	14.2	1.8	5.2	31.4	.
CCOc1ccccc1C(=O)NCC(=O)NCCc1ccc(S(N)(=O)=O)cc1	14.8	-2.6	9.7	2.9	18.7	10.9	.
CC(/C=N/NC(=O)c1ccccc1F)=C\c1ccccc1	34.9	0.4	28.3	4.7	-4.4	10.0	.
N/C(=N\OC(=O)c1cccc(Cl)c1)c1cccnc1	39.0	-3.7	-13.0	20.9	16.4	7.5	.
CN1CCN(C(=O)CN(CCc2ccccc2)S(C)(=O)=O)CC1	-13.5	10.6*	3.2	-5.6	-7.0	7.9	0.9
COC(=O)c1ccc(-n2c(C)cc(C(=O)CSc3cccc[n+]3[O-])c2C)cc1	33.2	11.6*	16.5	15.8	14.3	3.7	-0.4
O=C(N/N=C/c1cn(-c2ccccc2)nc1-c1cc2ccccc2o1)c1cccnc1	16.2	1.4	21.5	23.8	15.1	28.8	.
